PAX8 reporter = inhibitors of PAX8-driven TPO luciferase reporter, primary screen, RMG-I cells, single concentration. SteadyGlo, 24 h. inhibition, % at 12.6 µM. actives 1.2% (n = 360,000). AID 652154, 2013;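 active means mean replicate inhibition at least 60% with every replicate also reaching 60%; inconclusive means only one of the two criteria is met; inactive means mean below 60% and not all replicates reaching 60%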;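 further: luciferase light reporting Pax8 driven TPO promoter activity; plate controls were median of neutral control wells for no effect and mitoxantrone controls for full effect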
EWS-Fli block = EWS/Fli-driven NR0B1 reporter inhibitors, primary screen, A673 cells, NR0B1 luciferase, luminescence, MLPCN library | viability-normalised | inhibition, % at 12.6 µM | actives 0.67% (n = 350,000);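 active means mean inhibition of at least 50% after viability correction, with every replicate also passing that limit; inconclusive means mean reaches 50% but only one of two replicates passes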;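 further: firefly luciferase signal divided by Alamar Blue viability fluorescence both relative to DMSO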
MITF TRPM1 inh = inhibitors of MITF-dependent TRPM1 promoter reporter, primary screen, cell-based, SK-MEL-5, single point, luciferase; inhibition, % at 12.5 µM; actives 0.83% (n = 330,000); SK-MEL-5 TRPM1 promoter luciferase, 24 h;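 active means mean inhibition across replicates of 60% or more, whatever share of single replicates reaches that level; inconclusive means some that reach 60%, reason not given; inactive means mean inhibition across replicates below 60%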
LGR2 antag = inhibitors of bursicon-induced LGR2 CRE-luciferase signal, primary screen, cell-based, HEK293, CRE-luciferase reporter, bursicon stimulation | bursicon-stimulated, 4 h | actives 0.35% (n = 380,000) | inhibition, % at 9.99 µM | Drosophila bursicon receptor LGR2 (rickets);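 active means drop in luminescence signal, shown as inhibition above about 50% in the replicate tests, limit read from the data, passing the limit was not always enough; inconclusive means probably only some replicates passing the limit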;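 further: agonist challenge used bursicon conditioned medium at about half maximal strength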
Shn3 3UTR inh = reduction of Shn3 3'UTR firefly luciferase signal, primary screen, Schnurri-3 inhibitor project, cell-based, Clone20 osteoblasts, set 2. AID 588674, 2011. actives 0.52% (n = 360,000). inhibition, % at 12.5 µM. Clone20 osteoblast Shn3 3'UTR firefly luciferase, 24 h;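 active means mean inhibition of at least 75% with every replicate also reaching 75%; inconclusive means mean inhibition at least 75% but some replicate below; inactive means mean inhibition below 75%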;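 further: 0% = median of neutral control wells and 100% = pilot-screen positive control compound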
LMP1 NFkB inh = EBV LMP1-driven NF-kappaB luciferase reporter inhibitors, primary screen, cell-based, luminescence, single point; actives 0.69% (n = 350,000); LMP1-induced NF-kappaB luciferase reporter cells; inhibition, % at 12.5 µM; AID 504558, 2011; in the data active means inhibition above about 41%; inconclusive means no clear call, values can overlap the other calls;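 further: 0% = neutral control wells and 100% = reference inhibitor control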
Numbers without * were called inactive; ? = inconclusive; / = no result given; ! = not active in a repeat. Only some compounds are listed: those with a hit (about 2.2% of all), similar ones and a draw of the others.

SMILES | PAX8 reporter | EWS-Fli block | MITF TRPM1 inh | LGR2 antag | Shn3 3UTR inh | LMP1 NFkB inh
C=C1C(=O)O[C@@H]2[C@H]3O[C@]3(C)CC/C=C(\C)CC[C@@H]12 | 101* | 2 | 33 | 20 | -21 | 35
COc1ccc(-c2cc(N3CCCC3)n3ncnc3n2)cc1 | 15 | / | -8 | / | 26 | 10
Cc1ccc(S(=O)(=O)N(C)C[C@@H]2OCCCC[C@H](C)Oc3ccc(NC(=O)Nc4ccc(F)cc4)cc3C(=O)N([C@H](C)CO)C[C@H]2C)cc1 | 64* | 14 | / | 6 | 34 | -6
C[C@H]1CCCCO[C@H](CN(C)S(C)(=O)=O)[C@@H](C)CN([C@@H](C)CO)C(=O)c2cc(NC(=O)c3ccncc3)ccc2O1 | -37 | / | / | 2 | / | /
C/C=C(\C)C(=O)OC1CC(C)(C)C[C@H]2C3=CC[C@@H]4[C@@]5(C)CCC(O[C@@H]6O[C@@H](C(=O)O)[C@@H](O)C(O[C@@H]7OC[C@H](O)[C@@H](O)[C@@H]7O[C@@H]7OC(CO)C(O)[C@@H](O)[C@@H]7O)C6O[C@@H]6OC(CO)C(O)C(O)C6O)[C@@](C)(CO)[C@@H]5CC[C@]4(C)[C@]3(C)CC(O)[C@@]12CO (some centres not stated) | 75* | 24 | 46 | 8 | 9 | 8
Cc1nc2ccccc2n1/N=C/c1ccc([N+](=O)[O-])o1 | / | 18 | 10 | -11 | 4 | 3
COc1ccc(S(=O)(=O)/N=C2/C=CC(=O)C(C)=C2C)cc1 | / | / | 7 | / | 11 | -3
C[C@@H]1CN([C@H](C)CO)C(=O)Cc2cc(NC(=O)CCN3CCOCC3)ccc2O[C@@H]1CN(C)S(=O)(=O)c1ccccc1 | -2 | -2 | / | 6 | / | /
CCC1CCCCN1CCCNC(=O)C1CCN(Cc2nc(-c3ccc(Cl)cc3)oc2C)CC1 (configuration not stated) | / | / | 100* | / | -12 | -68
COc1ccc([Si](C)(C)[C@@H]2[C@@H](CCn3cc(CCO)nn3)O[C@]3(C(=O)N(Cc4cccc(N5CCOC5=O)c4)c4ccccc43)[C@H]2C)cc1 | 100* | 5 | / | / | / | /
Cc1ccc2c(c1)C(=O)N1[C@H]3c4cc(Cl)ccc4OC[C@@H]3[C@H](c3ccccc3)[C@]1(C)C(=O)N2 | 4 | 52* | 7 | -3 | 26 | 8
C=CC[C@@H](CC(=O)N(CCO)Cc1ccccc1)C(=O)N[C@H](COC(=O)[C@@H](CC=C)Cc1ccc(F)cc1)Cc1c[nH]c2ccccc12 | 37 | 3 | -3 | 3 | 7 | -4
CCN(CC)S(=O)(=O)c1ccc(N=NC2=C(O)CCCC2=O)cc1 | 17 | 1 | -6 | 4 | 10 | 63*
CNC[C@@H]1Oc2cc(-c3ccccc3F)ccc2S(=O)(=O)N([C@@H](C)CO)C[C@@H]1C | -5 | -6 | / | -8 | / | /
CCc1cnc(N2[C@@H](C#N)[C@@H](c3ccc(C#CCC4CCCC4)cc3)[C@@H]2CO)s1 | 73* | -11 | / | 0 | / | /
CC(=NNc1nc2ccccc2s1)c1ccncn1 | 0 | -51 | 38 | -11 | 88* | 68*
COc1ccc(NC(=O)Nc2ccc3c(c2)CC(=O)N([C@H](C)CO)C[C@@H](C)[C@@H](CN(C)C(=O)Nc2ccc4c(c2)OCO4)O3)cc1 | -19 | -17 | / | 7 | / | /
CN(C)c1ccc(/C=C2\CCC/C(=C\c3ccccc3)C2=O)cc1 | -10 | -9 | -5 | -39 | 23 | -21
COc1ccc(S(=O)(=O)N[C@H]2C=C[C@H](CC(=O)N3CCc4ccccc4C3)O[C@H]2CO)cc1 | 29 | 4 | / | / | / | /
NC1=C(Cl)C(=O)c2ccc(S(N)(=O)=O)cc2C1=O | 121* | 65* | 96* | 105* | 98* | 88*
O=C(C[C@@H]1C[C@@H]2c3cc(NC(=O)C4CCC4)ccc3O[C@@H]2[C@@H](CO)O1)NCc1ccc(-c2ccccc2)cc1 | 70* | 10 | / | 12 | / | /
CCOC(=O)C1(Cc2ccc(OC)cc2)CCN(C(=O)CN2CCCCC2=O)CC1 | 92* | -15 | -9 | -8 | -12 | -5
CCN1CCN(Cc2ccc(NC(=O)c3cc(NC(=O)c4cc5cccc(OC)c5o4)cc(OC)c3)cc2C(F)(F)F)CC1 | 90*! | 53*! | 18 | 12 | 99* | -103
C[C@@H]1CN([C@@H](C)CO)C(=O)c2cc(NC(=O)Nc3ccc(C(F)(F)F)cc3)ccc2O[C@@H](C)CCCCO[C@@H]1CN(C)C(=O)NC1CCCCC1 | 39 | -2 | / | 25 | / | /
O=C(N[C@H]1CC[C@H](CCn2cc(C3CC3)nn2)O[C@H]1CO)c1cccnc1 | 7 | -1 | / | 12 | / | /
SMILES | PAX8 reporter | EWS-Fli block | MITF TRPM1 inh | LGR2 antag | Shn3 3UTR inh | LMP1 NFkB inh
C[C@@H]1CN([C@@H](C)CO)C(=O)c2cccc(NS(=O)(=O)c3ccc(Cl)cc3)c2O[C@@H]1CN(C)Cc1ccc(-c2ccccc2)cc1 | 65* | 16 | / | 7 | / | /
CCC(=O)Nc1cccc(C(=O)/C=C/c2cc(Br)ccc2OC)c1 | / | / | 91* | / | -14 | 67*
COc1ccccc1S(=O)(=O)N(C)C[C@@H]1OCc2ccccc2-c2c(n(C)c3ccccc23)C(=O)N([C@H](C)CO)C[C@@H]1C | 21 | -3 | / | 7 | / | /
Cc1ccc(C(=O)Nc2ccc(Cl)cn2)cc1 | / | 42 | 7 | -42 | -30 | 28
CC(C)NC(=O)Nc1ccc2c(c1)CC(=O)N([C@@H](C)CO)C[C@H](C)[C@H](CN(C)S(=O)(=O)c1cccs1)O2 | -20 | 1 | / | 8 | / | /
C[C@@H]1CN([C@H](C)CO)S(=O)(=O)c2ccc(C3=CCCC3)cc2O[C@H]1CN(C)C(=O)c1cnccn1 | 6 | -17 | / | -1 | / | /
Cc1ccc(NC(=O)C2CCCN(S(=O)(=O)c3c(C)noc3C)C2)cc1 (configuration not stated) | 2 | 11 | 4 | / | 85* | 1
C[C@@H]1CN([C@H](C)CO)C(=O)c2cc(-c3ccc(F)cc3)cnc2O[C@H]1CN(C)C(=O)CN(C)C | / | 5 | / | 10 | / | /
CC(=O)O[C@H]1C(=O)[C@@]2(C)[C@H]([C@H](OC(=O)c3ccccc3)[C@]3(O)C[C@H](OC(=O)[C@H](O)[C@@H](NC(=O)c4ccccc4)c4ccccc4)C(C)=C1C3(C)C)[C@]1(OC(C)=O)CO[C@@H]1C[C@@H]2O | 26 | 65* | 9 | 10 | -6 | 1
O=C(COc1ccc2ccccc2c1)NNC(=O)Cc1ccccc1 | -18 | 0 | 7 | / | -5 | 6
COc1ccc([Si](C)(C)[C@@H]2[C@@H](CC(=O)N(CCO)Cc3ccccc3)O[C@]3(C(=O)N(C)c4ccccc43)[C@H]2C)cc1 | 26 | 6 | / | / | / | /
CCOC(=O)c1ccc(N2C(=O)C=CC2=O)cc1 | / | / | 41 | / | 88* | 67*
O=C(NCc1ccc2c(c1)OCO2)c1ccccc1Cl | -21 | -26 | -6 | -6 | -18 | -7
O=C(N/N=C/c1ccc(OCC(=O)N2CCOCC2)cc1)c1ccccc1Cl | -9 | -8 | 0 | -12 | -3 | -2
Cc1c(Cl)cccc1NC(=O)CC(C(=O)O)C1CCCO1 (configuration not stated) | -5 | / | 1 | / | 4 | -5
O=C(NC12CC3CC(CC(C3)C1)C2)c1ccc(Br)o1 | -7 | 7 | -2 | 13 | 35 | 8
COc1ccccc1C1CC(=O)Nc2cc(C)c(C)cc21 (configuration not stated) | 53 | 54* | 19 | 3 | 4 | -7
CC1CCCN(c2ccc([N+](=O)[O-])cc2C(=O)c2ccccc2)C1 (configuration not stated) | 57 | 59* | 30 | -6 | 31 | 4
O=C1C=C(N2CCOCC2)c2ccccc2C1=O | 74* | 49 | 85* | 30 | 97* | 12

Assay outcomes as filed in PubChem.
